aSyn rescue: qHTS of alpha-syn Inhibitors; Yeast expressing alpha-synuclein, growth rescue, BacTiter-Glo, 24 h; AID 652106, 2013; Potency, µM (top dose mostly 46.1 µM), for the others: at the highest dose growth rescue (activation), usual class: activators; actives 0.14% (n = 370,000); also: % of control where 0% means no effect; nearly all actives have a fitted effect of over 65% in size
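Galactose-induced alpha-syn yeast (OD600=0.02, raffinose-pregrown) + pinned cpd, 24 hr, 30 deg C; growth by BacTiter-Glo luminescence. Growth restoration scores as activation.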
FUS suppressor: qHTS for Suppressors of FUS Proteinopathy: Primary screen using FUS-linked yeast assay | S. cerevisiae FUS-expressing, growth rescue, OD600, 24 h | Potency, µM (highest dose often 76.6 µM), hits mostly activators | actives 0.24% (n = 390,000) | AID 1347120, 2019;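 also: plate controls were DMSO vehicle for no effect and reference control for full effect; nearly all actives have a fitted effect of over 55% in size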
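Steps: raffinose overnight preculture; dilution to OD 0.005 in 2% galactose minimal medium; compound addition (concentration series); 24hr at 30C, 99% humidity; absorbance read at 600 nm.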
Abeta yeast res: qHTS for compounds that reverse cellular toxicity of Amyloid beta (A-beta) peptide in yeast: Primary Screen; yeast expressing A-beta42, growth rescue, OD600, 48 h; response scale: 0% DMSO, 100% iron-clioquinol control; Potency, µM (titrated, usually from 46.1 µM), hits mostly activators; actives 0.063% (n = 410,000); also: nearly all actives have a fitted effect of over 55% in size
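Yeast growth medium received pinned compounds, then yeast cells expressing toxic A-beta were added; plates incubated at 30 C for 48 hr. Growth read as absorbance at 600 nm, normalized to DMSO and equimolar FeCl3 plus clioquinol controls.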
TDP43 rescue: qHTS of TDP-43 Inhibitors; actives 1.8% (n = 410,000); TDP-43 expressing yeast growth rescue, BacTiter-Glo, 24 h; Potency, µM (titrated, usually from 46.1 µM), without a hit: at the top dose growth rescue (activation), hits mostly activators; also: % of control where 0% means no effect; nearly all actives have a fitted effect of over 50% in size
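Luminescence from BacTiter-Glo reports growth of TDP-43-expressing yeast after 24 hr at 30 deg C with compound. Cells were raffinose-pregrown to mid-log, then seeded in galactose medium at OD600=0.02.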
Mito fusion yeast: qHTS Assay for Small Molecule Inhibitors of Mitochondrial Division or Activators of Mitochondrial Fusion; S. cerevisiae fusion-defective mutant growth rescue, CellTiterGlo 48 h; Potency, µM (doses to about 46.1 µM), without a hit: at the top dose growth rescue (activation), most hits filed as activators; actives 0.23% (n = 320,000); also: % of control where 0% means no effect; nearly all actives have a fitted effect of over 45% in size
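Luminescent cell viability in 1536-well qHTS format served as the measure of rescued growth in ts fusion-mutant S. cerevisiae cultured on non-fermentable YPEG for 48 hours at 37C.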
* = called active by the depositor; i = inactive; ? = inconclusive; nt = not tested or not shown; ! = a repeat was not active; [ ] = dose if it differs, or a comment. A selection: hits, their analogues and other compounds. The true share with any hit is near 2.2%. Calls follow the shape of the dose curve; as a rule, active = well fitted curve in the direction sought with a large enough effect; inconclusive = small, poorly fitted or top-dose-only effect, or another doubt; inactive = no such curve, though single readings can be large; an effect the other way counts as inactive or inconclusive. Potency is read from the fitted curve at half-maximal effect.

SMILES	aSyn rescue	FUS suppressor	Abeta yeast res	TDP43 rescue	Mito fusion yeast
CCC(=O)N1CCc2cc(Br)c(S(=O)(=O)NCc3ccccc3OC)cc21	nt	i	nt	nt	nt
C=CCN1[C@H](C#N)[C@@H](c2ccc(C#Cc3cccc(OC)c3)cc2)[C@H]1CO	nt	i	nt	nt	nt
S=C(Nc1ccccn1)Nc1ccccc1Cl	-4%	i	i	16µM*	0%
Nc1nc(SCc2ccccc2)sc1C(=O)N1CCCCC1	16%	i	i	13µM*	nt
O=C(NCCc1csc(-c2ccc(F)cc2)n1)c1cccc(F)c1	nt	i	i	16µM*	nt
CCN1CCCC1CN(Cc1cc2ccc(C)cc2[nH]c1=O)C(=S)Nc1ccc(OC)cc1OC (stereo not drawn)	1%	i	i	-10%	-7%
c1ccc(-c2nc(-n3ccnc3)nc(-n3ccnc3)n2)cc1	nt	i	i	?	-3%
COc1ccccc1-c1noc2ncnc(Nc3cccc(C)c3C)c12	7%	i	i	18µM*	-2%
O=C(NCC1CCOCC1)c1ccc(-c2ccc(F)c(F)c2)c2ccoc12	9%	i	i	25µM*	nt
Cc1c(C(=O)OCC(=O)N(C)Cc2ccc(Cl)cc2)oc2ccccc12	25%	i	i	?	22%
CSc1ccccc1NC(=O)CCn1c(=O)sc2ccccc21	4%	i	i	16µM*	1%
COc1cc(/C=C2\C(=O)ON=C2c2ccccc2)cc(Br)c1O	29%	i	i	11µM*	-5%
Cc1nc(-c2ccc(F)cc2)sc1CCNC(=O)c1ccc(C(C)(C)C)cc1	nt	i	i	-3%	nt
Cc1occc1C(=O)Nc1nnc(-c2cccs2)s1	-5%	i	i	1%	3%
Cc1c(C(=O)Nc2nc(-c3ccccn3)cs2)oc2ccccc12	-29%	?	i	6.3µM*	0%
Fc1cccc(Cl)c1CSc1nnc(-c2ccncc2)o1	-9%	i	i	13µM*	2%
Cc1ccc2c(c1)C(=O)OC(C(=O)Nc1ncc(Cc3ccc(Cl)cc3)s1)C2 (stereo not drawn)	0%	i	i	18%	nt
CCOC(=O)N1CCN(C(=O)C[C@@H]2C(=O)N3CCCC4=C3[C@@]2(C(=O)OCC)CCC4)CC1	nt	i	nt	nt	nt
O=C(NCCCO)C(=O)NCC(c1ccc2c(c1)OCO2)N1CCOCC1 (stereo not drawn)	nt	i	i	-1%	nt
O=C(O)c1ccc(NCc2cccc(Br)c2)cc1	?	i	i	11µM*	10µM*
C[C@H](CO)N1C[C@H](C)[C@@H](CN(C)S(=O)(=O)c2ccccc2)Oc2c(NC(=O)NC3CCCCC3)cccc2C1=O	-9%	32µM*	i	-5%	nt
CC1(C)[C@@H](O)CC[C@]2(C)C3C(O)C=C4[C@H]5C[C@@](C)(CO)CC[C@]5(C)CC[C@]4(C)[C@]3(C)CC[C@@H]12 (stereo partly drawn)	3%	i	i	-1%	11µM*
COc1cc(F)cc(-c2ccc3c(c2)c(-c2cccs2)c(-c2cc(OC)cc(OC)c2)n3C)c1	-1%	i	i	7%	-9%
O=C(c1cccc(I)c1)N1CCC(Oc2cccnc2)CC1	nt	i	nt	nt	nt
O=C(CCSCc1ccccc1F)N1CCN(c2ccc(F)cc2)CC1	nt	i	i	11µM*	nt
SMILES	aSyn rescue	FUS suppressor	Abeta yeast res	TDP43 rescue	Mito fusion yeast
CCCCCc1ccc(-c2ccc(=O)[nH]n2)cc1	2%	i	i	18µM*	?
CCCCCN1CCCCC(NC(=O)c2ccc3ccccc3c2)C1=O (stereo not drawn)	nt	i	nt	nt	nt
CCOC(=O)[C@@]12CCCC3=C1N(CCC3)C(=O)[C@H]2CC(=O)NCCC(C)C	nt	i	nt	nt	nt
COc1ccccc1N1CCN(C(=O)c2oc3cc(C)cc(C)c3c2C)CC1	1%	?	i	22µM*	27%
COc1cc(-c2cc(OC)c3c(C)oc(C)c3c(=O)c2)ccc1OC(=O)c1ccccc1F	nt	i	i	?	nt
O=C(CCc1ccccc1)NNC(=S)NC(=O)c1ccc(Cl)cc1	13µM*	i	?	14µM*	4%
CN(C(=O)C1CCCN(c2ncnc3c2nc2n3CCCCC2)C1)c1cccc(Cl)c1 (stereo not drawn)	0%	i	i	16µM*	8%
COc1ccccc1N1CCN(C2CCCCC2NS(=O)(=O)c2ccccc2)CC1 (stereo not drawn)	-4%	i	i	-9%	-2%
COc1ccc(Cn2c(NC(=O)c3ccccc3)nc(Cc3ccccc3)c2Cc2ccccc2)cc1	nt	i	nt	nt	nt
O=C(NCCc1ccccc1)OCc1cn(Cc2ccc(Cl)cc2)nn1	nt	i	nt	nt	nt
O=c1c2ccccc2nc(/C=C/c2ccccc2)n1CCCO	1%	i	i	?	?
O=C(CN1CCCc2ccccc21)NCc1ccc2c(c1)OCO2	15%	i	i	11µM*	3%
CCOC(=O)c1nc(SC)n(C)c1C(=O)OCC	2%	i	i	20%	21%
N#Cc1c(NC(=O)C2CC(c3c(F)cccc3Cl)=NO2)sc2c1CCC2 (stereo not drawn)	7%	nt	i	14%	10%
CC(=O)NC(C)(c1ccccc1)c1nc(-c2csc3ccccc23)cs1 (stereo not drawn)	7%	?	i	35µM*	nt
O=C(CCc1ccccc1)N[C@H]1[C@@H](OC(=O)c2cnccn2)CCC[C@]12C(=O)N(Cc1ccccc1)c1ccccc12	nt	i	nt	nt	nt
COC(=O)c1ccc(C2Nc3c(C)cccc3-c3cc(C)nn32)cc1 (stereo not drawn)	nt	?	i	13µM*	nt
COc1cc(N2C(=O)c3ccccc3C2=O)c(Cl)cc1C(=O)OCC(=O)NCc1ccco1	-7%	16µM*	i	13%	2%
CC(=O)Nc1cc(-c2cccc(NS(C)(=O)=O)c2)cn2c(-c3cccc(C(F)(F)F)c3)cnc12	11%	?	i	29%	nt
O=C(Cc1ccc(Cl)cc1)N1CCN(c2ccc(F)cc2)CC1	21%	i	i	26%	?
O=C(c1noc2c1CCCC2)N1CCN(c2ccccc2)CC1	3%	i	i	15%	6%
O=C(c1cccc(Oc2ccccc2)c1)N1CCC(Oc2cccnc2)CC1	nt	i	nt	nt	nt
O=C(OCc1cn(Cc2ccccc2C(F)(F)F)nn1)N1CCOCC1	nt	i	nt	nt	nt
Cc1c(C(C)(C)O)[nH]c2cc(C(F)(F)F)ccc12	7%	i	?	?	9%
CCCCN(C)S(=O)(=O)c1ccc2[nH]c(=O)oc2c1	nt	i	nt	nt	nt
